{"source": "PubChem BioAssay (NCATS)", "note": "A number with no mark means an inactive call. Records with an inconclusive call do not appear. Activity calls are given as the source filed them. Unless noted, calls come from the whole dose curve.", "data": [{"target": "Cytochrome P450 3A4 (Homo sapiens) (UniProt P08684)", "sequence (P08684 whole entry, looked up)": "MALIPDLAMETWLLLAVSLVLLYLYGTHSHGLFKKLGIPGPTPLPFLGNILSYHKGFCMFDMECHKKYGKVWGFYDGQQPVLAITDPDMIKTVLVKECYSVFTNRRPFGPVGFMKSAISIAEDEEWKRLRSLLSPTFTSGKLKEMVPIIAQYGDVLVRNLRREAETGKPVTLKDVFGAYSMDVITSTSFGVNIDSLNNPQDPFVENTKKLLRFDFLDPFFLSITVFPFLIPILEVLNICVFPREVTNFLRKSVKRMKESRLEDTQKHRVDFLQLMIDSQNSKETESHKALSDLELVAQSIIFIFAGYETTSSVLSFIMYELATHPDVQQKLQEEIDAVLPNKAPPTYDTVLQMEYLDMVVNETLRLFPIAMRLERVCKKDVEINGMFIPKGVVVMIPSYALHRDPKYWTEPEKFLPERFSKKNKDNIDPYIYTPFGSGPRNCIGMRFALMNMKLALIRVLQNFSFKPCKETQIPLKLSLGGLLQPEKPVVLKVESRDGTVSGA", "test": "qHTS Assay for Activators of Cytochrome P450 3A4 (AID 885; active = well fitted activation curve with a large enough effect; note: nearly all actives have a fitted effect of over 65% in size; note: potency is the fitted concentration of half-maximal effect)", "conditions": "recombinant CYP3A4, Luciferin-PPXE luminescence, 60 min; series mostly up to 57.1 µM; activity change, positive = activation: at the top concentration", "in_short": "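Human CYP3A4 dealkylates Luciferin-PPXE to luciferin, which luciferase detection converts to light. Substrate was at its KM (25uM), buffer 200mM KPO4, reaction 60 min at RT.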", "units": {"activity change, positive = activation": "%"}, "values": [{"compound": "Clc1ccccc1-c1ccc2ncnc(N3CCNCC3)c2c1", "activity change, positive = activation": -54.1}, {"compound": "CCNc1ncc2nc(-c3cccs3)c(=O)n(C)c2n1", "activity change, positive = activation": -38.7}, {"compound": "CN(C)c1ccc(-c2cc(Nc3ccc(F)cc3)ncn2)cc1", "activity change, positive = activation": -81.1}, {"compound": "COc1ncc2nc(-c3cccs3)c(=O)n(CCc3ccccc3)c2n1", "activity change, positive = activation": -97.3}, {"compound": "FC(F)(F)c1ccccc1-c1cc(NCc2ccccc2)ncn1", "Potency": "10 µM (active)"}, {"compound": "COc1cccc(Nc2ncc3nc(C)c(=O)n(C4CC4)c3n2)c1", "activity change, positive = activation": -73.8}, {"compound": "Cc1nc2cncnc2n(C2CC2)c1=O", "activity change, positive = activation": -83.1}, {"compound": "COc1cccc(Cn2c(=O)cnc3cncnc32)c1", "activity change, positive = activation": -52.8}, {"compound": "CN(C)C(=O)c1ccc(-c2cc(NCc3cccnc3)ncn2)cc1", "activity change, positive = activation": -82.6}, {"compound": "CS(=O)(=O)Nc1cccc(-c2ccc3ncnc(NCCN4CCOCC4)c3c2)c1", "activity change, positive = activation": -67.8}, {"compound": "COc1ccc2[nH]cc(CCNc3ncnc4ccc(-c5cccnc5)cc34)c2c1", "activity change, positive = activation": -96.5}, {"compound": "Cn1c(=O)c(-c2cccc(C#N)c2)nc2cnc(Oc3ccccc3)nc21", "Potency": "3.16 µM (active)"}, {"compound": "CNc1ncnc2ccc(-c3ccccc3CN(C)C)cc12", "activity change, positive = activation": -77.8}, {"compound": "O=c1c(-c2ccc(F)cc2)nc2cnc(N3CCNCC3)nc2n1C1CC1", "activity change, positive = activation": -90.7}, {"compound": "COc1ccc(-c2nc3cnc(Nc4cccc(OC)c4)nc3n(C[C@H]3CCCO3)c2=O)cc1", "activity change, positive = activation": -46.3}, {"compound": "Cc1ccccc1-c1cc(N(C)C)ncn1", "Potency": "15.8 µM (active)"}, {"compound": "Cc1cccc(CNc2cc(-c3c(C)noc3C)ncn2)c1", "activity change, positive = activation": -93.5}, {"compound": "COc1ccccc1CNc1cc(-c2c(C)noc2C)ncn1", "activity change, positive = activation": -38.3}, {"compound": "COc1ncc2nc(C)c(=O)n(C3CC3)c2n1", "activity change, positive = activation": -41.9}, {"compound": "Cc1noc(C)c1-c1ccc2ncnc(N3CCN(C)CC3)c2c1", "activity change, positive = activation": -87.9}, {"compound": "CN(C)c1ccc(-c2ccc3ncnc(-n4ccnc4)c3c2)cc1", "activity change, positive = activation": -106}, {"compound": "COc1ccccc1-c1cncnc1NCCNC(C)=O", "activity change, positive = activation": -63.9}]}, {"tested_on": "not listed separately", "test": "qHTS Assay for Identification of Small Molecule Agonists for Hypoxia Response Element Signaling Pathway (AID 914; active = well fitted activation curve with a large enough effect in the signal ratio, with a control signal flat, not every such curve was filed as active; the % refers to the signal ratio; note: potency is the fitted concentration of half-maximal effect; for activation: % of control where 0% means no effect)", "conditions": "ME-180 HRE-bla reporter, beta-lactamase ratio, CoCl2, 17 h; activation: hits give high values", "in_short": "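AC50 values come from titration-series %Activity, taken as the 460/530nm ratio of CCF4 fluorescence (excitation 405nm). CellSensor HRE-bla ME-180 cells were treated 17 hours at 37 C with compound plus an EC50 level of CoCl2.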", "units": {"activation": "%"}, "values": [{"compound": "CCNc1ncc2nc(-c3cccs3)c(=O)n(C)c2n1", "Potency": "3.16 µM (active)"}, {"compound": "COc1ncc2nc(-c3cccs3)c(=O)n(CCc3ccccc3)c2n1", "Potency": "3.16 µM (active)"}, {"compound": "COc1cccc(Nc2ncc3nc(C)c(=O)n(C4CC4)c3n2)c1", "activation": -3.86}, {"compound": "COc1cccc(Cn2c(=O)c(-c3cc(F)cc(F)c3)nc3cnc(N(C)C)nc32)c1", "Potency": "0.398 µM (active)"}, {"compound": "COc1cccc(Cn2c(=O)c(C)nc3cnc(OC)nc32)c1", "activation": 12.8}, {"compound": "O=c1c(-c2ccc(F)cc2)nc2cnc(N3CCNCC3)nc2n1C1CC1", "Potency": "2.51 µM (active)"}, {"compound": "Cn1c(=O)c(-c2ccc(Cl)cc2)nc2cnc(N3CCOCC3)nc21", "Potency": "2.51 µM (active)"}]}, {"tested_on": "not listed separately", "test": "qHTS Assay for Lipid Storage Modulators (AID 1519); note: % is set by controls: 0 for no effect and ±100 for the full control effect", "conditions": "Drosophila S3 cells, BODIPY lipid droplet/cell ratio, laser cytometry; at 57.5 µM (top of the series); cells loaded with oleic acid", "in_short": "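Cells seeded at 5,000 per well were treated with compounds over a concentration series and loaded with oleic acid (400 uM, as added). Lipid droplet fluorescence (488 nm excitation, 500-530 nm channel) was read by laser-scanning cytometry and normalized to 20 uM Triacsin C.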", "units": {"activity change, negative = inhibition": "%"}, "values": [{"compound": "Clc1ccccc1-c1ccc2ncnc(N3CCNCC3)c2c1", "activity change, negative = inhibition": 5.35}, {"compound": "CCNc1ncc2nc(-c3cccs3)c(=O)n(C)c2n1", "activity change, negative = inhibition": -12.5}, {"compound": "COCCn1c(=O)c(-c2cn(C)c3ccccc23)nc2cnc(N3CCOCC3)nc21", "activity change, negative = inhibition": 4.05}, {"compound": "CN(C)c1ccc(-c2cc(Nc3ccc(F)cc3)ncn2)cc1", "activity change, negative = inhibition": 8.67}, {"compound": "COc1ncc2nc(-c3cccs3)c(=O)n(CCc3ccccc3)c2n1", "activity change, negative = inhibition": 2.39}, {"compound": "COc1ncc2nc(-c3ccccc3)c(=O)n(-c3ccccc3)c2n1", "activity change, negative = inhibition": 3.9}, {"compound": "Cc1noc(C)c1-c1nccc(N2CCOCC2)n1", "activity change, negative = inhibition": 6.74}, {"compound": "FC(F)(F)c1ccccc1-c1cc(NCc2ccccc2)ncn1", "activity change, negative = inhibition": 5.85}, {"compound": "Cn1c(=O)c(-c2ccc(Cl)cc2)nc2cnc(Nc3ccccc3)nc21", "activity change, negative = inhibition": -14.5}, {"compound": "COc1cccc(Nc2ncc3nc(C)c(=O)n(C4CC4)c3n2)c1", "activity change, negative = inhibition": -5.91}, {"compound": "COc1cccc(Cn2c(=O)c(-c3cc(F)cc(F)c3)nc3cnc(N(C)C)nc32)c1", "activity change, negative = inhibition": -0.73}, {"compound": "CNc1nc(-c2ccc3c(c2)OCO3)nc2ccccc12", "activity change, negative = inhibition": -5.22}, {"compound": "COc1cccc(Cn2c(=O)c(C)nc3cnc(OC)nc32)c1", "activity change, negative = inhibition": 5.06}, {"compound": "Cc1nc2cncnc2n(C2CC2)c1=O", "activity change, negative = inhibition": 9.2}, {"compound": "COc1cccc(Cn2c(=O)cnc3cncnc32)c1", "activity change, negative = inhibition": 1.18}, {"compound": "COCCn1c(=O)c(-c2cc(F)cc(F)c2)nc2cnc(N3CCOCC3)nc21", "activity change, negative = inhibition": 6.45}, {"compound": "CN(C)C(=O)c1ccc(-c2cc(NCc3cccnc3)ncn2)cc1", "activity change, negative = inhibition": 3.91}, {"compound": "Cc1noc(C)c1-c1cc(NCc2cccnc2)ncn1", "activity change, negative = inhibition": 2.28}, {"compound": "CS(=O)(=O)Nc1cccc(-c2ccc3ncnc(NCCN4CCOCC4)c3c2)c1", "activity change, negative = inhibition": -0.458}, {"compound": "COCCn1c(=O)c(C)nc2cnc(N(C)C)nc21", "activity change, negative = inhibition": 4.96}, {"compound": "COc1ccc2[nH]cc(CCNc3ncnc4ccc(-c5cccnc5)cc34)c2c1", "activity change, negative = inhibition": -3.03}, {"compound": "Cn1c(=O)c(-c2cccc(C#N)c2)nc2cnc(Oc3ccccc3)nc21", "activity change, negative = inhibition": -3.03}, {"compound": "O=c1c(-c2cc(F)cc(F)c2)nc2cnc(N3CCOCC3)nc2n1Cc1cccs1", "activity change, negative = inhibition": 3.39}, {"compound": "CNc1ncnc2ccc(-c3ccccc3CN(C)C)cc12", "activity change, negative = inhibition": 4.45}, {"compound": "CN(C)C(=O)c1ccc(-c2cc(Nc3ccccc3)ncn2)cc1", "activity change, negative = inhibition": 6.97}, {"compound": "COc1cccc(Nc2ncc3ncc(=O)n(CCc4ccccc4)c3n2)c1", "activity change, negative = inhibition": -5.96}, {"compound": "O=c1c(-c2ccc(F)cc2)nc2cnc(N3CCNCC3)nc2n1C1CC1", "activity change, negative = inhibition": 2.85}, {"compound": "COc1ccc(-c2nc3cnc(Nc4cccc(OC)c4)nc3n(C[C@H]3CCCO3)c2=O)cc1", "activity change, negative = inhibition": -4.84}, {"compound": "COc1cccc(-c2ccc3ncnc(NCc4ccccc4)c3c2)c1", "activity change, negative = inhibition": -5.64}, {"compound": "Cc1ccccc1-c1cc(N(C)C)ncn1", "activity change, negative = inhibition": 6.31}, {"compound": "Cc1cccc(CNc2cc(-c3c(C)noc3C)ncn2)c1", "activity change, negative = inhibition": 8.24}, {"compound": "COc1ccccc1CNc1cc(-c2c(C)noc2C)ncn1", "activity change, negative = inhibition": 10.8}, {"compound": "Cn1c(=O)c(-c2ccc(Cl)cc2)nc2cnc(N3CCOCC3)nc21", "activity change, negative = inhibition": 6.96}, {"compound": "COc1ncc2nc(C)c(=O)n(C3CC3)c2n1", "activity change, negative = inhibition": 4.19}, {"compound": "Cc1noc(C)c1-c1ccc2ncnc(N3CCN(C)CC3)c2c1", "activity change, negative = inhibition": 0.38}, {"compound": "CN(C)c1ccc(-c2ccc3ncnc(-n4ccnc4)c3c2)cc1", "activity change, negative = inhibition": 7.19}, {"compound": "O=c1cnc2cncnc2n1Cc1ccccc1Cl", "activity change, negative = inhibition": -7.78}, {"compound": "CCNc1ncc2ncc(=O)n(CCOC)c2n1", "activity change, negative = inhibition": 6.16}, {"compound": "COc1ccccc1-c1cncnc1NCCNC(C)=O", "activity change, negative = inhibition": 0.0705}]}]}
